Data on 98 compounds can be found in PubChem BioAssay AID624296 (National Center for Advancing Translational Sciences (NCATS), 2012).

Screen size: about 350,000 compounds; about 9,900 (2.8%) were called active. A call without a number means that no potency is given here. Inconclusive results (about 15%) are left out. Calls come from the whole dose curve; as a rule, active = well fitted activation curve with a large enough effect; inconclusive = small, poorly fitted or top-dose-only effect; inactive = no such curve, though single readings can be large or run the other way. The full list was thinned out, with actives kept by preference.
Potency is the fitted concentration of half-maximal effect.

A short description of the assay: A quantitative high throughput screen for small molecules that induce DNA re-replication in MCF 10a normal breast cells. Note: nearly all actives have a fitted effect of over 50% in size. The settings on record: MCF 10A DNA re-replication, Hoechst nuclear intensity, 48 h; series mostly up to 46.1 µM.
On to `COc1ccc(Cl)cc1NC(=O)COC(=O)c1ccc(Br)o1`, for which the Potency entry is “inactive”.
Under `O=C(C(Cl)Cl)N1CCN(c2ccccn2)CC1` stands “inactive”.
Under `CCCOc1ccc(C(=O)NCCc2ccccc2)cc1` stands “inactive”; under `O=C(CCCCCCCC(=O)N1CCCCC1)N1CCCCC1`, “inactive”.
To `CN(C(=O)COC(=O)c1cc(=O)[nH]c2ccccc12)C1CCCCC1` belongs “inactive”.
In the case of `COc1cc(C(=O)NCC2(c3ccccc3)CCCC2)ccc1OC(C)C`, the Potency entry was “inactive”.
Under `COC(=O)Cc1cc(=O)oc2c(C)c(O)ccc12` stands “inactive”; under `Cc1ccc(NCc2n[nH]c(=S)n2-c2ccccc2)cc1Cl`, “inactive”.
Under `CC(C)(C)c1ccc(C(=O)NCCn2c(N)c(C#N)c3nc4ccccc4nc32)cc1` stands 7.31 µM (active).
To `CC(=O)Nc1ccc(S(=O)(=O)Nc2ccc(N3CCCCC3)cc2)cc1` belongs “inactive”; to `Cc1cccc(N(CC(=O)N=Nc2c(O)[nH]c3ccccc23)S(C)(=O)=O)c1C`, “inactive”.
As to `COc1ccc(-c2nn(-c3ccccc3)cc2/C=N/Nc2ccccn2)cc1OC`, the Potency was 23.1 µM (active).
To `Cc1c[n+]([O-])ccc1[N+](=O)[O-]` belongs “inactive”; to `CN[C@H](C(=O)NC[C@H]1O[C@@H](n2cnc3c(N)ncnc32)[C@H](O)[C@@H]1O)[C@@H](C)OCc1ccccc1`, “inactive”.
On to `Cc1nn(-c2ccccc2)c(C)c1C(=O)OCC(=O)NC(=O)NC1CCCCC1`, for which the Potency result is “inactive”.
Under `CC(C)c1nc2ccc(C(=O)O)cc2[nH]1` stands 11.6 µM (active); under `CC(/C=N/NC(=O)c1ccncc1)=C\c1ccco1`, “inactive”; under `C#CCOCCOCCOCCNc1nc(N2CCN(C(=O)Cn3cc(CCO)nn3)CC2)nc(N2CCN(C(=O)Cn3cc(CCCN=C(N)N)nn3)CC2)n1`, “inactive”.
As for `Cc1ccc(OCCCC(=O)Nc2ccc3c(c2)OCCO3)cc1`, the Potency entry is “inactive”.
To `NC(=S)NN=C1CCCC(C(F)(F)F)C1` (stereo not drawn) belongs “inactive”; to `CCN(CC)S(=O)(=O)c1cc(C(=O)Nc2cc(S(=O)(=O)N3CCOCC3)ccc2N2CCCC2)ccc1F`, “inactive”; to `COc1cc(OC)cc(C(=O)NNC(=O)Cc2cccs2)c1`, “inactive”.
To `Cc1ccc(NC(=O)CC(=O)Nc2ccc(C)cc2)cc1` belongs “inactive”.
To `Cc1cc(CO)nn1-c1ccc([N+](=O)[O-])cc1` belongs “inactive”; to `CCOC(=O)c1sc(=NC(=O)c2ccc(Br)cc2)n(C)c1C`, “inactive”.
Take `Cc1ccc(S(=O)(=O)Nc2ccc(F)c(S(=O)(=O)N3CCOCC3)c2)cc1`: the Potency entry was “inactive”.
Under `O=C(NN=Cc1ccc([N+](=O)[O-])cc1)C1CC1` stands “inactive”; under `CCCC(=O)Nc1ccc(C(=O)N/N=C/c2ccc[nH]2)cc1`, 16.4 µM (active).
Under `Cc1cn(C2CC(O)C(CO)O2)c(=O)n(CCCc2ccccc2)c1=O` (stereo not drawn) stands “inactive”; under `O=C(NCCC1CCCCN1S(=O)(=O)c1ccc(F)cc1)C(=O)NC1CC1` (stereo not drawn), “inactive”.
To `COc1ccc2[nH]c3c(c2c1)CCN1C(=O)C(CC(=O)NCCCN(C)C)C[C@H](C(=O)N2CCOCC2)[C@@]31CCC1CCCC1` (stereo partly drawn) belongs “inactive”; to `CCC1=NN2C(=N)/C(=C/c3cc(C)n(-c4ccccc4)c3C)C(=O)N=C2S1`, “inactive”; to `O=C1c2cccc3cc(Br)cc(c23)C(=O)N1Nc1ccccc1`, “inactive”.
Take `O=C1C=C(c2cccc(Br)c2)C[C@@H](c2ccc(F)cc2)C1`: the Potency result was “inactive”.
To `COC(C[C@H](O)CC(=O)[C@@H](C)OCc1ccccc1)OC` belongs “inactive”; to `COc1ccc(C)cc1Nc1nc(-c2c(C)[nH]c3ccccc23)cs1`, 18.4 µM (active).
Turning to `COc1ccc(S(=O)(=O)N(C)C[C@@H]2Oc3ccc(NC(=O)Nc4c(C)noc4C)cc3C(=O)N([C@H](C)CO)C[C@@H]2C)cc1`, the Potency result is “inactive”.
Under `Cc1cccc(C)c1Nc1nnc(SCC(=O)NCCCN2CCCC2=O)s1` stands “inactive”; under `CCc1c(C)sc(NC(=O)/C=C/c2ccc3c(c2)OCO3)c1C(=O)OC`, 5.8 µM (active); under `O=C(Cc1ccc([N+](=O)[O-])cc1)NCCc1ccc2c(c1)OCO2`, “inactive”.
Under `O=S(=O)(NCCOc1cccc2cccnc12)c1ccc(F)cc1` stands 10.3 µM (active); under `CCn1nc(NC(=O)c2ccco2)c2cc3ccc(C)cc3nc21`, 8.91 µM (active); under `Cc1ccc(C(=O)CN2C(=O)NC3(CCOc4ccccc43)C2=O)s1` (stereo not drawn), “inactive”.
As to `O=C1OC(Oc2ccc(Br)cc2)(c2ccccc2)c2ccccc21` (stereo not drawn), the Potency was 11.6 µM (active).
Under `C#CCOCCOCCOCCNc1nc(N2CCN(C(=O)Cn3cc(CCCCN)nn3)CC2)nc(N2CCN(C(=O)[C@H](CCCCN)n3cc(CCC(=O)O)nn3)CC2)n1` stands “inactive”.
For `NC(N)=N/N=C/c1ccc(Cl)c([N+](=O)[O-])c1`, the Potency entry is “inactive”.
Under `CC(C)OC(=O)CN1C(=O)C(=O)c2ccccc21` stands 23.1 µM (active).
Under `COc1ccc(S(=O)(=O)N2CCOCC2)cc1NC(=O)c1ccc(OCC(C)C)c(OC)c1` stands “inactive”.
Turning to `Cc1nc2ccc(N)nc2nc1C`, the Potency result is “inactive”.
To `CCC(=O)c1cc(F)ccc1OCC(=O)Nc1ccc2c(c1)OCCO2` belongs “inactive”.
To `C=CC(=O)Nc1ccc(Nc2ccnc(Nc3ccc(N4CCN(C)CC4)cc3)n2)cc1` belongs 20.6 µM (active); to `CC(=O)c1c(C)[nH]c(C(=O)COC(=O)c2cccs2)c1C`, “inactive”; to `Cc1sc2ncnc(N3CCC(C(=O)Nc4ccc(F)cc4Cl)CC3)c2c1C`, “inactive”.
Turning to `O=C(Nc1cccc2ncccc12)c1ccc(-c2ccc(Cl)cc2Cl)o1`, the Potency result was “inactive”.
With `CCCCCOc1ccc(CSC2=NCCN2)cc1[N+](=O)[O-]`, the Potency was 20.6 µM (active).
`Cc1ccc2nc(N3C(=O)C(O)=C(C(=O)c4ccco4)C3c3cccc(O)c3)sc2c1` (stereo not drawn): the Potency is 23.1 µM (active).
To `COC(=O)CN(C(=S)Nc1ccc(Cl)cc1)C1CC(=O)N(c2ccc(OC)cc2)C1=O` (stereo not drawn) belongs “inactive”; to `CC(=O)NCc1ccc(-c2csc(NC(=O)CCCc3nc4ccccc4c(=O)[nH]3)n2)cc1`, “inactive”.
For `Cc1ccc2nc3c(cc(C(=O)NCCc4ccccc4)c(=N)n3CC3CCCO3)c(=O)n2c1` (stereo not drawn), the Potency is 6.51 µM (active).
To `Cc1cccc(NC(=O)c2sc3nc(N4CCOCC4)c4c(c3c2N)CCCC4)c1` belongs 2.91 µM (active); to `CCOC(=O)C1=C(C)N(C[C@@H]2CC[C@@H](Cc3ccc(-c4ccccc4)cc3)O2)C(=O)NC1c1ccc([N+](=O)[O-])cc1` (stereo partly drawn), “inactive”.
To `CC(=O)Nc1ccc(OCC(O)CN2CCN(c3ccccc3Cl)CC2)cc1` (stereo not drawn) belongs “inactive”.
Under `COC(=O)COc1cccc2c(=O)n(CC(=O)NCCc3ccc(OC)c(OC)c3)ccc12` stands “inactive”.
With `COc1cccc(C=CC(=O)C=CC=Cc2ccccc2)c1`, the Potency was 16.4 µM (active).
Under `COc1cccc2c1C(=O)c1c(O)c3c(c(O)c1C2=O)CC(O)(C(C)=NNC(=O)c1ccc(Cl)c(Cl)c1)CC3OC1CC(N)C(O)C(C)O1` (stereo not drawn) stands “inactive”; under `Cc1nc(N2CCOCC2)nc2c1CCCC2`, “inactive”.
Under `COc1ccc(-c2nn(-c3ccccc3)cc2/C=C2/SC(=S)N(CCCC(=O)O)C2=O)c(C)c1` stands “inactive”.
To `COc1cc(O)c2c(=O)c3c(O)c(O)ccc3oc2c1OC` belongs “inactive”; to `CN(CC(=O)Nc1ccc(C(N)=O)cc1)S(=O)(=O)c1ccc2c(c1)OCCO2`, “inactive”; to `CCS(=O)(=O)C1=NSC2=NC(=O)/C(=C\c3ccc(OS(=O)(=O)c4ccccc4)cc3)C(=N)N21`, “inactive”.
Take `CCCn1c(C)cc(C(=O)COC(=O)c2c(C)nn(-c3ccccc3)c2C)c1C`: the Potency is 9.2 µM (active).
To `Cc1ccc(C)c(NC(=O)COC(=O)c2nn(C)c(=O)c3ccccc23)c1` belongs “inactive”; to `CN(CC(=O)NCC(c1ccccc1)N1CCCC1)S(=O)(=O)c1ccc(Cl)cc1` (stereo not drawn), “inactive”.
To `CN(CC(=O)NC1CCN(Cc2ccccc2)CC1)S(=O)(=O)c1ccc(Cl)s1` belongs “inactive”; to `COc1cccc(NC(=O)CN(C)CC(=O)Nc2ccc3c(c2)CCC3)c1`, 0.651 µM (active).
Regarding `CCN(CC)S(=O)(=O)c1ccc(CNC(=O)CN2C(=O)NC3(CCc4ccccc43)C2=O)cc1` (stereo not drawn), the Potency result was “inactive”.
With `CC1=CC(=NNS(=O)(=O)c2ccc([N+](=O)[O-])cc2)CC(C)(C)C1`, the Potency result is “inactive”.
To `Cc1ccc(C(=O)NCCN2CCOCC2)cc1C` belongs “inactive”; to `Cc1cc(C)c(C=NNc2nc3c([nH]2)c(=O)n(C)c(=O)n3C)c(C)c1`, “inactive”; to `Cc1ccc(CN2C(=O)N/C(=C/c3cc(C)n(-c4ccccn4)c3C)C2=O)cc1`, “inactive”.
`O=C(OCc1cc(=O)n2ccsc2n1)C1(c2ccc(Cl)cc2)CC1`: the Potency entry is “inactive”.
For the compound `CC1CCN(C(=O)c2cc3nc(C4CC4)cc(C(F)(F)F)n3n2)CC1`, the Potency result is “inactive”.
`Cc1cccc(NC(=S)N2CCCC(c3nc4ccccc4[nH]3)C2)c1` (stereo not drawn): the Potency was 1.03 µM (active).
Under `CC(CC(=O)O)C(=O)c1ccc(Cl)c([N+](=O)[O-])c1` (stereo not drawn) stands “inactive”; under `O=C1CCC/C=C\C[C@@H](CC(=O)N(CCO)Cc2ccccc2)C(=O)NCCO1`, “inactive”; under `CCOc1cc(C(=O)N(Cc2ccccc2)c2ccc(C)cc2)ccc1OCC(=O)N1CCOCC1`, “inactive”.
Regarding `CN(CC(=O)NCCc1ccc(S(N)(=O)=O)cc1)CC(=O)Nc1ccc(Cl)cc1`, the Potency entry is “inactive”.
To `COc1ccccc1C(=O)c1ccccc1C(=O)c1ccccc1` belongs “inactive”; to `COc1ccccc1NC(=O)COC(=O)COc1ccccc1F`, “inactive”.
Under `Cc1nnc(OCC(=O)NCCC2=CCCCC2)c2ccccc12` stands 20.6 µM (active); under `Cc1cnc(NC(=O)CSc2nnc(-c3ccc(Cl)cc3Cl)n2N)s1`, “inactive”; under `CCOC(=O)C1=C(C)NC(=O)NC1c1ccccc1` (stereo not drawn), “inactive”.
For the compound `O=C(c1cc2cc(Br)cc(Br)c2oc1=O)N1CCOCC1`, the Potency entry was “inactive”.
In the case of `FC(F)(F)c1nnc2ccc(N3CCN(c4ccccc4)CC3)nn12`, the Potency entry was “inactive”.
To `COc1cccc2cc(S(=O)(=O)c3ccc(C)cc3)/c(=N/NS(=O)(=O)c3ccc(C)cc3)oc12` belongs “inactive”; to `CC(Oc1ccc(Br)cc1)C(=O)NC1CCCCCC1` (stereo not drawn), “inactive”.
For `O=S(=O)(NCc1ccccn1)c1ccc(F)cc1`, the Potency result is “inactive”.
Regarding `COc1ccc(/C=N/S(=O)(=O)c2ccccc2)cc1OC`, the Potency entry is “inactive”.
